In PubChem BioAssay AID2533 (National Center for Advancing Translational Sciences (NCATS), 2010):
Inconclusive results are not listed. Where a call stands in place of a potency, no number is given. The source made the active and inactive calls. The call rests on the fitted dose curve; in most records, active means well fitted activation curve with a large enough effect; inconclusive means small, poorly fitted or top-dose-only effect; inactive means flat fitted curve, though single readings scatter.

target: Pyruvate kinase PKM (Homo sapiens) (UniProt P14618); test: Confirmation Concentration-Response Assay for Activators of Human Muscle isoform 2 Pyruvate Kinase: for Probe SAR; settings: purified PKM2, ATP generation, Kinase-Glo luminescence; series mostly up to 57.5 µM; further: nearly all actives have a fitted effect of over 60% in size
Summary of the method: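 Purified hPK-M2 at 0.1 nM final converted ADP (0.1 mM) and PEP (0.5 mM) to ATP over 1 hour at room temperature in imidazole buffer, pH 7.2. ATP formed was measured by Kinase-Glo luminescence, normalized to no-enzyme and uninhibited controls.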
Potency means the concentration at half of the fitted maximal effect.

Pyruvate kinase PKM (Homo sapiens), sequence (P14618 whole entry, looked up, canonical isoform): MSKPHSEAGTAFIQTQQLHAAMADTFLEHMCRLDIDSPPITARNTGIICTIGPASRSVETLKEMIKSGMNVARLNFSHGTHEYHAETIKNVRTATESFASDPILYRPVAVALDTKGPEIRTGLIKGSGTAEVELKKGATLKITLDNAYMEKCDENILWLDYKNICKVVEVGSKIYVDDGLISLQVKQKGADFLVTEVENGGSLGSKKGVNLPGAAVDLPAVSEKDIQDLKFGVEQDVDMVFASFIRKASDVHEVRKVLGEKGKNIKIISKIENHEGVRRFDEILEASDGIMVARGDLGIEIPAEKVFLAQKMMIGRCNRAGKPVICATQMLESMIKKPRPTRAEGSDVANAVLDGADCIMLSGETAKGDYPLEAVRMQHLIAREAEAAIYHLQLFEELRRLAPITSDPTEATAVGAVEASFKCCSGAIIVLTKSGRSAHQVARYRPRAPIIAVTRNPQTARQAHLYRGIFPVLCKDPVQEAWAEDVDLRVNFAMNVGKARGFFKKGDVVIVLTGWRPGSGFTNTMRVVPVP

| Structure (SMILES) | Potency |
| --- | --- |
| O=C1CCc2cc(S(=O)(=O)Nc3cccc(C(F)(F)F)c3)ccc2N1 | 13 µM (active) |
| Cc1ccc(NS(=O)(=O)c2ccc3c(c2)NC(=O)CO3)cc1C | 20.6 µM (active) |
| O=C1c2ccccc2C(=O)N1Cc1cccnc1 | inactive |
| O=C1CCc2cc(S(=O)(=O)Nc3ccccc3-c3ccccc3)ccc2N1 | inactive |
| Cc1ccc(NS(=O)(=O)c2ccc3c(c2)CCC(=O)N3)cc1C | 0.651 µM (active) |
| Cc1ccc(NS(=O)(=O)c2cc3c(cc2N(C)C)NC(=O)CC3)cc1C | 0.366 µM (active) |
| O=S1(=O)N=C(Oc2cccc(Cl)c2)c2ccccc21 | inactive |
| Cc1ccc(NS(=O)(=O)c2cc3c(cc2-c2ccco2)NC(=O)CO3)cc1C | 9.19 µM (active) |
| Cc1ccc2nc(-c3ccc(C)o3)c(NC3CCCC3)n2c1 | inactive |
| O=C1c2ccccc2C(=O)N1c1noc2ccccc12 | inactive |
| CC(=O)Nc1ccc(OC2=NS(=O)(=O)c3ccccc32)cc1 | inactive |
| O=S1(=O)N=C(Oc2ccccc2)c2ccccc21 | inactive |
| COc1cc(F)c(S(=O)(=O)N2CCCN(S(=O)(=O)c3ccc(NC(C)=O)cc3)CC2)c(F)c1 | 16.3 µM (active) |
| Cc1c(Cl)cccc1NS(=O)(=O)c1cc2c(cc1F)NC(=O)CC2 | 3.66 µM (active) |
| O=S1(=O)N=C(Oc2ccccc2Cl)c2ccccc21 | inactive |
| O=C1c2ccccc2C(=O)N1c1ccccn1 | inactive |
| Cc1ccc(NS(=O)(=O)c2ccc3ccccc3c2)cc1C | 41.1 µM (active) |
| O=C1c2ccccc2C(=O)N1c1cnc2ccccc2c1 | inactive |
| Cc1ccc(NS(=O)(=O)c2cc3c(cc2/C=C/c2ccccc2)NC(=O)CO3)cc1C | inactive |

| Structure (SMILES) | Potency |
| --- | --- |
| O=S1(=O)N=C(N2CCOCC2)c2ccccc21 | inactive |
| O=C1c2ccccc2C(=O)N1Cc1ccccc1 | inactive |
| COc1ccc(NS(=O)(=O)c2ccccc2)cc1NS(=O)(=O)c1ccccc1 | inactive |
| COc1ccc(Nc2c(-c3ccc(C)o3)nc3ccccn23)cc1 | inactive |
| O=C1CCc2cc(S(=O)(=O)Nc3cccc4ccccc34)ccc2N1 | 13 µM (active) |
| Cc1ccccc1N(C)C1=N[S+](=O)([O-])c2ccccc21 | inactive |
| COc1cc(F)c(S(=O)(=O)N2CCN(S(=O)(=O)c3cccc(N)c3)CC2)c(F)c1 | 0.0231 µM (active) |
| Cc1ccc(NS(=O)(=O)c2cc3c(cc2F)NC(=O)CC3)cc1C | 0.73 µM (active) |
| O=S1(=O)N=C(Oc2cccc(C(F)(F)F)c2)c2ccccc21 | inactive |
| Cc1ccc(NS(=O)(=O)c2cc3c(cc2Cl)CCC(=O)N3)cc1C | 0.163 µM (active) |
| O=C1CCc2cc(S(=O)(=O)Nc3ccc(Cl)cc3)ccc2N1 | 2.06 µM (active) |
| COc1cccc(OC2=NS(=O)(=O)c3ccccc32)c1 | inactive |
| Cc1ccc(C)c(O)c1 | inactive |
| N#Cc1cccc(OC2=NS(=O)(=O)c3ccccc32)c1 | inactive |
| Nc1ccc(S(=O)(=O)N2CCN(S(=O)(=O)c3c(F)cccc3F)CC2)cc1 | 0.919 µM (active) |
| Cc1ccc(NS(=O)(=O)c2ccc3c(c2)CCC(=O)N3)cc1Cl | 0.326 µM (active) |
| Nc1ccc(S(=O)(=O)N2CCCN(S(=O)(=O)c3ccc4c(c3)OCCO4)CC2)cc1 | 1.03 µM (active) |
| Cc1ccccc1Nc1c(-c2ccc(Cl)s2)nc2ccccn12 | inactive |
